Laboratory results taken from PubChem BioAssay AID1159580 (chemical genetic matrix, 2015).
The campaign covered roughly 5,500 compounds. About 2,000 (36%) were called active. Not shown: some 18% with an inconclusive outcome. Cut-off read from the data, not from the text of the source: active = normalized growth mostly below about 0.91 (no sharp cut-off); inconclusive = no clear call, values can overlap the other calls; inactive = mostly above about 0.92. Some of the results follow.

Assay: chemical genetic growth profiling, strain panel (AID 1159580);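 note: tested at 20 µM; growth read once vehicle control cultures reached saturation at 30 °C; 1 = growth at the plate median or of vehicle wells; lower values mean less growth of the strain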
Settings: growth OD

Measured: normalized growth

CC1CC2C3CCC4=CC(=O)C=C[C@]4(C)[C@@]3(F)[C@@H](O)C[C@]2(C)[C@@]1(O)C(=O)CO (stereo partly drawn)
inactive: S. cerevisiae deletion strains, locus YAL013W, strain DEP1, active compounds read low 0.995 | S. cerevisiae deletion strains, locus YAL021C, strain ccr4, active compounds read low 0.974 | S. cerevisiae deletion strains, locus YAL026C, strain drs2, active compounds read low 0.987 | S. cerevisiae deletion strains, locus YAL030W, strain snc1, active compounds read low 0.96 | S. cerevisiae deletion strains, locus YBL061C, strain skt5, active compounds read low 0.99 | S. cerevisiae deletion strains, locus YBR009C, strain hhf1, active compounds read low 1.03 | S. cerevisiae deletion strains, locus YBR021W, strain FUR4, active compounds read low 0.984 | S. cerevisiae deletion strains, locus YBR023C, strain chs3, active compounds read low 0.983 | S. cerevisiae deletion strains, locus YBR171W, strain sec66, active compounds read low 0.982 | S. cerevisiae deletion strains, locus YBR229C, strain ROT2, active compounds read low 0.989 | S. cerevisiae deletion strains, locus YBR231C, strain swc5, active compounds read low 1.06 | S. cerevisiae deletion strains, locus YBR279W, strain paf1, active compounds read low 1 | S. cerevisiae deletion strains, locus YCL011C, strain gbp2, active compounds read low 0.954 | S. cerevisiae deletion strains, locus YCL016C, strain dcc1, active compounds read low 0.978 | S. cerevisiae deletion strains, locus YCL029C, strain bik1, active compounds read low 0.979 | S. cerevisiae deletion strains, locus YCL061C, strain MRC1, active compounds read low 0.995 | S. cerevisiae deletion strains, locus YCL069W, strain vba3, active compounds read low 0.995 | S. cerevisiae deletion strains, locus YCR088W, strain abp1, active compounds read low 0.996 | S. cerevisiae deletion strains, locus YDL005C, strain med2, active compounds read low 0.973 | S. cerevisiae deletion strains, locus YDL035C, strain GPR1, active compounds read low 1.03 | S. cerevisiae deletion strains, locus YDL040C, strain nat1, active compounds read low 0.975 | S. cerevisiae deletion strains, locus YDL074C, strain BRE1, active compounds read low 0.979 | S. cerevisiae deletion strains, locus YDL101C, strain DUN1, active compounds read low 0.976 | S. cerevisiae deletion strains, locus YDL185W, strain tfp1, active compounds read low 0.982 | S. cerevisiae deletion strains, locus YDL192W, strain arf1, active compounds read low 0.974 | S. cerevisiae deletion strains, locus YDR001C, strain nth1, active compounds read low 0.988 | S. cerevisiae deletion strains, locus YDR069C, strain doa4, active compounds read low 0.979 | S. cerevisiae deletion strains, locus YDR101C, strain arx1, active compounds read low 0.984 | S. cerevisiae deletion strains, locus YDR137W, strain rgp1, active compounds read low 0.987 | S. cerevisiae deletion strains, locus YDR159W, strain sac3, active compounds read low 1.01 | S. cerevisiae deletion strains, locus YDR162C, strain NBP2, active compounds read low 1.02 | S. cerevisiae deletion strains, locus YDR195W, strain ref2 0.99 | S. cerevisiae deletion strains, locus YDR297W, strain sur2, active compounds read low 0.995 | S. cerevisiae deletion strains, locus YDR318W, strain mcm21, active compounds read low 0.983 | S. cerevisiae deletion strains, locus YDR334W, strain swr1, active compounds read low 0.976 | S. cerevisiae deletion strains, locus YDR335W, strain msn5, active compounds read low 0.984 | S. cerevisiae deletion strains, locus YDR388W, active compounds read low 0.968 | S. cerevisiae deletion strains, locus YDR392W, strain spt3, active compounds read low 0.904 | S. cerevisiae deletion strains, locus YDR502C, strain sam2, active compounds read low 0.991 | S. cerevisiae deletion strains, locus YEL003W, strain gim4, active compounds read low 0.963 | S. cerevisiae deletion strains, locus YEL037C, strain rad23, active compounds read low 0.976 | S. cerevisiae deletion strains, locus YEL061C, strain CIN8 (second series), active compounds read low 0.988 | S. cerevisiae deletion strains, locus YEL061C, strain CIN8, active compounds read low 0.994 | S. cerevisiae deletion strains, locus YER015W, strain faa2, active compounds read low 0.991 | S. cerevisiae deletion strains, locus YER016W, strain bim1, active compounds read low 0.95 | S. cerevisiae deletion strains, locus YER110C, active compounds read low 0.958 | S. cerevisiae deletion strains, locus YER111C, strain swi4, active compounds read low 0.983 | S. cerevisiae deletion strains, locus YER155C, strain BEM2 (second series), active compounds read low 1.03 | S. cerevisiae deletion strains, locus YER155C, strain BEM2, active compounds read low 0.984 | S. cerevisiae deletion strains, locus YER167W, strain BCK2, active compounds read low 1 | S. cerevisiae deletion strains, locus YFR010W, strain ubp6, active compounds read low 1.01 | S. cerevisiae deletion strains, locus YGL078C, strain dbp3, active compounds read low 0.971 | S. cerevisiae deletion strains, locus YGL086W, strain mad1, active compounds read low 0.98 | S. cerevisiae deletion strains, locus YGL167C, strain pmr1, active compounds read low 0.983 | S. cerevisiae deletion strains, locus YGL173C, strain kem1, active compounds read low 0.979 | S. cerevisiae deletion strains, locus YGL227W, strain vid30, active compounds read low 0.999 | S. cerevisiae deletion strains, locus YGL240W, strain doc1, active compounds read low 1.01 | S. cerevisiae deletion strains, locus YGL248W, strain PDE1, active compounds read low 0.98 | S. cerevisiae deletion strains, locus YGL253W, strain hxk2, active compounds read low 0.974 | S. cerevisiae deletion strains, locus YGR135W, strain pre9, active compounds read low 0.969 | S. cerevisiae deletion strains, locus YGR229C, strain SMI1, active compounds read low 1.02 | S. cerevisiae deletion strains, locus YGR252W, strain gcn5, active compounds read low 1.02 | S. cerevisiae deletion strains, locus YHR013C, strain ard1, active compounds read low 0.954 | S. cerevisiae deletion strains, locus YHR027C, strain rpn1, active compounds read low 0.992 | S. cerevisiae deletion strains, locus YHR030C, strain SLT2, active compounds read low 0.99 | S. cerevisiae deletion strains, locus YHR079C, strain IRE1 (second series), active compounds read low 0.965 | S. cerevisiae deletion strains, locus YHR094C, strain hxt1, active compounds read low 0.97 | S. cerevisiae deletion strains, locus YHR129C, strain ARP1, active compounds read low 0.993 | S. cerevisiae deletion strains, locus YHR142W, strain chs7, active compounds read low 0.959 | S. cerevisiae deletion strains, locus YHR200W, strain rpn10, active compounds read low 0.983 | S. cerevisiae deletion strains, locus YIL066C, strain RNR3, active compounds read low 1 | S. cerevisiae deletion strains, locus YIL073C, strain SPO22, active compounds read low 0.972 | S. cerevisiae deletion strains, locus YIL125W, strain kgd1, active compounds read low 0.963 | S. cerevisiae deletion strains, locus YIR030C, strain dcg1, active compounds read low 0.965 | S. cerevisiae deletion strains, locus YJL092W, strain hpr5, active compounds read low 0.963 | S. cerevisiae deletion strains, locus YJL095W, strain BCK1 (second series), active compounds read low 0.945 | S. cerevisiae deletion strains, locus YJL095W, strain BCK1, active compounds read low 0.96 | S. cerevisiae deletion strains, locus YJL115W, strain asf1, active compounds read low 0.976 | S. cerevisiae deletion strains, locus YJL129C, strain trk1, active compounds read low 0.965 | S. cerevisiae deletion strains, locus YJL134W, strain LCB3, active compounds read low 0.99 | S. cerevisiae deletion strains, locus YJL154C, strain vps35, active compounds read low 0.966 | S. cerevisiae deletion strains, locus YJL164C, strain tpk1, active compounds read low 1 | S. cerevisiae deletion strains, locus YJL166W, strain qcr8, active compounds read low 1 | S. cerevisiae deletion strains, locus YJL168C, strain set2, active compounds read low 0.966 | S. cerevisiae deletion strains, locus YJL187C, strain SWE1 (second series), active compounds read low 0.982 | S. cerevisiae deletion strains, locus YJR043C, strain POL32, active compounds read low 1.04 | S. cerevisiae deletion strains, locus YKL009W, strain mrt4, active compounds read low 0.963 | S. cerevisiae deletion strains, locus YKL068W, active compounds read low 0.987 | S. cerevisiae deletion strains, locus YKL085W, strain MDH1 (second series), active compounds read low 0.985 | S. cerevisiae deletion strains, locus YKL085W, strain MDH1, active compounds read low 0.985 | S. cerevisiae deletion strains, locus YKL160W, strain elf1, active compounds read low 0.943 | S. cerevisiae deletion strains, locus YKR001C, strain vps1, active compounds read low 0.968 | S. cerevisiae deletion strains, locus YKR026C, strain gcn3, active compounds read low 0.993 | S. cerevisiae deletion strains, locus YKR091W, strain srl3, active compounds read low 0.97 | S. cerevisiae deletion strains, locus YLL001W, strain dnm1, active compounds read low 1.01 | S. cerevisiae deletion strains, locus YLL026W, active compounds read low 0.997 | S. cerevisiae deletion strains, locus YLL041C, strain sdh2, active compounds read low 0.96 | S. cerevisiae deletion strains, locus YLR027C, strain aat2, active compounds read low 0.997 | S. cerevisiae deletion strains, locus YLR039C, strain RIC1, active compounds read low 0.991 | S. cerevisiae deletion strains, locus YLR058C, strain SHM2, active compounds read low 0.984 | S. cerevisiae deletion strains, locus YLR102C, strain apc9, active compounds read low 0.982 | S. cerevisiae deletion strains, locus YLR221C, strain rsa3, active compounds read low 1.01 | S. cerevisiae deletion strains, locus YLR258W, strain gsy2, active compounds read low 0.962 | S. cerevisiae deletion strains, locus YLR262C, strain YPT6 (second series), active compounds read low 0.985 | S. cerevisiae deletion strains, locus YLR262C, strain YPT6, active compounds read low 0.986 | S. cerevisiae deletion strains, locus YLR268W, strain sec22, active compounds read low 0.965 | S. cerevisiae deletion strains, locus YLR320W, strain mms22, active compounds read low 1.01 | S. cerevisiae deletion strains, locus YLR330W, strain CHS5, active compounds read low 0.99 | S. cerevisiae deletion strains, locus YLR342W, strain FKS1 (second series), active compounds read low 1.02 | S. cerevisiae deletion strains, locus YLR342W, strain FKS1, active compounds read low 0.977 | S. cerevisiae deletion strains, locus YLR357W, strain rsc2, active compounds read low 0.994 | S. cerevisiae deletion strains, locus YLR370C, strain arc18, active compounds read low 0.99 | S. cerevisiae deletion strains, locus YLR371W, strain rom2, active compounds read low 0.96 | S. cerevisiae deletion strains, locus YLR384C, strain iki3, active compounds read low 1.01 | S. cerevisiae deletion strains, locus YLR418C, strain cdc73, active compounds read low 0.974 | S. cerevisiae deletion strains, locus YML016C, strain PPZ1, active compounds read low 0.989 | S. cerevisiae deletion strains, locus YML032C, strain rad52, active compounds read low 0.981 | S. cerevisiae deletion strains, locus YML120C, strain ndi1, active compounds read low 0.979 | S. cerevisiae deletion strains, locus YML124C, strain tub3, active compounds read low 0.973 | S. cerevisiae deletion strains, locus YMR058W, strain fet3, active compounds read low 0.988 | S. cerevisiae deletion strains, locus YMR078C, strain ctf18, active compounds read low 0.958 | S. cerevisiae deletion strains, locus YMR125W, strain sto1, active compounds read low 0.97 | S. cerevisiae deletion strains, locus YMR129W, active compounds read low 0.975 | S. cerevisiae deletion strains, locus YMR205C, strain PFK2, active compounds read low 1.01 | S. cerevisiae deletion strains, locus YMR223W, strain ubp8, active compounds read low 0.977 | S. cerevisiae deletion strains, locus YMR231W, strain pep5, active compounds read low 0.987 | S. cerevisiae deletion strains, locus YMR263W, strain SAP30, active compounds read low 0.979 | S. cerevisiae deletion strains, locus YMR307W, strain GAS1, active compounds read low 1.03 | S. cerevisiae deletion strains, locus YNL067W, strain RPL9B, active compounds read low 0.961 | S. cerevisiae deletion strains, locus YNL071W, strain lat1, active compounds read low 0.993 | S. cerevisiae deletion strains, locus YNL128W, strain TEP1, active compounds read low 0.973 | S. cerevisiae deletion strains, locus YNL153C, strain GIM3, active compounds read low 0.981 | S. cerevisiae deletion strains, locus YNL209W, strain ssb2, active compounds read low 0.98 | S. cerevisiae deletion strains, locus YNL233W, strain BNI4, active compounds read low 0.965 | S. cerevisiae deletion strains, locus YNL248C, strain rpa49, active compounds read low 0.907 | S. cerevisiae deletion strains, locus YNL250W, strain rad50, active compounds read low 0.962 | S. cerevisiae deletion strains, locus YNL271C, strain bni1, active compounds read low 0.962 | S. cerevisiae deletion strains, locus YNL298W, strain CLA4, active compounds read low 0.966 | S. cerevisiae deletion strains, locus YNL307C, strain MCK1, active compounds read low 0.981 | S. cerevisiae deletion strains, locus YNL322C, strain KRE1 (second series), active compounds read low 0.96 | S. cerevisiae deletion strains, locus YNR049C, strain mso1, active compounds read low 0.968 | S. cerevisiae deletion strains, locus YNR052C, strain pop2, active compounds read low 0.966 | S. cerevisiae deletion strains, locus YOL012C, strain htz1 0.786 | S. cerevisiae deletion strains, locus YOL147C, strain pex11, active compounds read low 0.971 | S. cerevisiae deletion strains, locus YOR001W, strain rrp6, active compounds read low 1.04 | S. cerevisiae deletion strains, locus YOR061W, strain CKA2, active compounds read low 0.993 | S. cerevisiae deletion strains, locus YOR069W, strain VPS5, active compounds read low 0.986 | S. cerevisiae deletion strains, locus YOR070C, strain gyp1, active compounds read low 0.988 | S. cerevisiae deletion strains, locus YOR080W, strain dia2, active compounds read low 0.957 | S. cerevisiae deletion strains, locus YOR083W, strain WHI5, active compounds read low 0.914 | S. cerevisiae deletion strains, locus YOR106W, strain vam3, active compounds read low 0.942 | S. cerevisiae deletion strains, locus YOR136W, strain idh2, active compounds read low 0.986 | S. cerevisiae deletion strains, locus YOR144C, strain elg1, active compounds read low 0.972 | S. cerevisiae deletion strains, locus YOR184W, strain ser1, active compounds read low 0.979 | S. cerevisiae deletion strains, locus YOR265W, strain rbl2, active compounds read low 0.989 | S. cerevisiae deletion strains, locus YOR270C, strain vph1, active compounds read low 0.939 | S. cerevisiae deletion strains, locus YOR290C, strain snf2, active compounds read low 0.962 | S. cerevisiae deletion strains, locus YOR316C, strain cot1, active compounds read low 0.98 | S. cerevisiae deletion strains, locus YPL051W, strain arl3, active compounds read low 0.992 | S. cerevisiae deletion strains, locus YPL078C, strain atp4, active compounds read low 0.953 | S. cerevisiae deletion strains, locus YPL106C, strain sse1, active compounds read low 0.982 | S. cerevisiae deletion strains, locus YPL240C, strain hsp82, active compounds read low 1.01 | S. cerevisiae deletion strains, locus YPR119W, strain clb2, active compounds read low 0.973 | S. cerevisiae deletion strains, locus YPR141C, strain kar3, active compounds read low 0.961 | S. cerevisiae deletion strains, locus YPR163C, strain tif3, active compounds read low 0.981 | S. cerevisiae deletion strains, locus YPR167C, strain met16, active compounds read low 0.962 | S. cerevisiae deletion strains, strain wtn01, active compounds read low 0.963 | S. cerevisiae strains, strain wild type, active compounds read low 0.995
